Laboratory results from PubChem BioAssay (NCI).
Compounds without any hit were thinned out: in the full panel of roughly 83,000, 20% have a hit.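 Testing used 96-well plates and a 48-hour single-concentration exposure. Example: -40 means 40% of the starting cells died.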 The source made the active and inactive calls. The calls were made as follows: active = growth percent below 10; inactive = the rest.

Tests used:
Test in all cases: NCI-60 one-dose screen, 48 h (100 = growth as untreated, 0 = no growth, -100 = all killed)
Settings in all cases: 10 µM unless noted
DU-145 prostate = system: DU-145 prostate
K-562 leukemia = system: K-562 leukemia
MALME-3M melanoma = system: MALME-3M melanoma
MDA-MB-231 breast = system: MDA-MB-231 breast
RXF 393 renal = system: RXF 393 renal
SF-268 CNS = system: SF-268 CNS
SF-295 CNS = system: SF-295 CNS
SF-539 CNS = system: SF-539 CNS
UACC-257 melanoma = system: UACC-257 melanoma
M14 melanoma = system: M14 melanoma

Measured: growth

COc1ccc(C(=O)c2cc(C(C)=O)c3c(C)cc(C)cn23)cc1
active: RXF 393 renal 8.06%
inactive: DU-145 prostate 66.9% | K-562 leukemia 86.4% | MALME-3M melanoma 72.1% | MDA-MB-231 breast 75.3% | SF-268 CNS 23.5% | SF-295 CNS 31% | SF-539 CNS 23.8% | UACC-257 melanoma 79.2% | M14 melanoma 84.9%

O=C(CSc1nnc(-c2ccc(-c3nc4ccc(Cl)cc4[nH]3)cc2)o1)Nc1ccccc1
inactive: K-562 leukemia 12.3% | SF-268 CNS 49.1% | SF-295 CNS 75.7% | UACC-257 melanoma 47.7%
active: DU-145 prostate 6.69% | MALME-3M melanoma 2.32% | MDA-MB-231 breast -52% | RXF 393 renal -40.6% | SF-539 CNS -92.8% | M14 melanoma 4.09%

Cc1ccc(C(C(=O)NC2CCCCC2)N(Cc2ccccc2Cl)C(=O)c2ccc(CN3CCOCC3)o2)o1 (stereo not given)
inactive: DU-145 prostate 101% | K-562 leukemia 81.6% | MALME-3M melanoma 109% | MDA-MB-231 breast 85.5% | RXF 393 renal 93.4% | SF-268 CNS 83.5% | SF-295 CNS 91.8% | SF-539 CNS 99.4% | UACC-257 melanoma 103% | M14 melanoma 98.6%

COc1ccc([C@H]2C(C(=O)c3ccc(Cl)cc3)C3(N[C@@H]2c2ccccc2)C(=O)Nc2ccccc23)cc1 (stereo not given in full)
inactive: DU-145 prostate 52% | K-562 leukemia 18.8% | MALME-3M melanoma 32.2% | MDA-MB-231 breast 25.8% | RXF 393 renal 15.8% | SF-268 CNS 37.3% | SF-295 CNS 15.2% | SF-539 CNS 34.5% | UACC-257 melanoma 44% | M14 melanoma 53%

O=C(CSc1nnc(-c2ccc(-c3nc4ccccc4[nH]3)cc2)o1)Nc1ccccc1
inactive: K-562 leukemia 33.1% | MALME-3M melanoma 93.3% | SF-268 CNS 45.7% | SF-295 CNS 94.2% | SF-539 CNS 46.7% | UACC-257 melanoma 103% | M14 melanoma 60.3%
active: DU-145 prostate 4.85% | MDA-MB-231 breast -14.5% | RXF 393 renal -1.42%

COc1c(B(O)O)cccc1-c1nc2ccc3cn[nH]c3c2c2c1CCCC2
active: RXF 393 renal -30.3% | SF-539 CNS 9.76%
inactive: DU-145 prostate 69.1% | K-562 leukemia 74.7% | MALME-3M melanoma 87% | MDA-MB-231 breast 25.3% | SF-268 CNS 50.3% | SF-295 CNS 70% | UACC-257 melanoma 83.9% | M14 melanoma 88.4%

Cc1ccc(Nc2nnc(-c3c[nH]c4ccccc34)o2)c(C)c1
active: K-562 leukemia 6.22% | MDA-MB-231 breast -1.28% | RXF 393 renal -11.9% | SF-295 CNS 9.91% | SF-539 CNS -32.4%
inactive: DU-145 prostate 16.5% | MALME-3M melanoma 39.1% | SF-268 CNS 32.5% | UACC-257 melanoma 60.9% | M14 melanoma 15.6%

CC[C@@]12CC(C(=O)OC)=C3Nc4cc5c(cc4[C@@]34CCN(C[C@H]3O[C@H]31)[C@@H]24)[C@@H]1[C@H](O5)[C@@H](O)[C@@]2(CC)CC(C(=O)OC)=C3Nc4cc(O)ccc4[C@@]34CCN1[C@@H]24
inactive: SF-268 CNS 10.3%
active: DU-145 prostate 7.47% | K-562 leukemia -8.19% | MALME-3M melanoma -39.6% | MDA-MB-231 breast -70.4% | RXF 393 renal -98.4% | SF-295 CNS -63% | SF-539 CNS -53.1% | UACC-257 melanoma -23.5% | M14 melanoma -61.4%

O=C(Nc1ccc(-c2ccc3c(c2)NC(=O)/C3=C\c2ccc[nH]2)cc1)Nc1cccc(Cl)c1
inactive: DU-145 prostate 24.6% | SF-268 CNS 32% | UACC-257 melanoma 22.3%
active: K-562 leukemia 7.56% | MALME-3M melanoma 7.96% | MDA-MB-231 breast -23.1% | RXF 393 renal -53.6% | SF-295 CNS -31% | SF-539 CNS -79.8% | M14 melanoma 9.34%

CCCCNc1ccc2c3c(cccc13)C(=O)N(c1cccc(-c3nn(-c4ccccc4)cc3-c3nc4ccccc4s3)c1)C2=O
inactive: DU-145 prostate 106% | K-562 leukemia 89.5% | MALME-3M melanoma 103% | MDA-MB-231 breast 99.1% | RXF 393 renal 98.5% | SF-268 CNS 109% | SF-295 CNS 104% | SF-539 CNS 101% | UACC-257 melanoma 113% | M14 melanoma 99.6%

CN1CCN(C(=O)CCN(C(=O)Oc2cc3c(c4ccccc24)[C@H](CCl)CN3C(=O)c2cc3cc(OCCCN4CCC4)ccc3[nH]2)[C@H]2CCSSC2)CC1
active: DU-145 prostate -84.3% | K-562 leukemia -42.9% | MALME-3M melanoma -86.8% | MDA-MB-231 breast -89.6% | RXF 393 renal -86.7% | SF-268 CNS -50.4% | SF-295 CNS -71% | SF-539 CNS -94% | UACC-257 melanoma -77.9% | M14 melanoma -62.5%

N#Cc1cc(-c2ccnc(Nc3ccc(N4CCN(C5COC5)CC4)cc3)n2)ccc1N1CCCC1
active: RXF 393 renal 9.2%
inactive: DU-145 prostate 51% | K-562 leukemia 42.5% | MALME-3M melanoma 104% | MDA-MB-231 breast 65% | SF-268 CNS 50.2% | SF-295 CNS 85.6% | SF-539 CNS 46.5% | UACC-257 melanoma 74.4% | M14 melanoma 71.9%

Cc1ccc(O)cc1Nc1nc(SCCN2CCOCC2)nc2c1cnn2CC(Cl)c1ccc(Br)cc1 (stereo not given)
inactive: DU-145 prostate 29.5% | SF-268 CNS 23.6% | SF-539 CNS 10.7% | UACC-257 melanoma 18.1%
active: K-562 leukemia -38.6% | MALME-3M melanoma 1.03% | MDA-MB-231 breast -30.6% | RXF 393 renal -24.3% | SF-295 CNS -2.67% | M14 melanoma 9.14%

O=C(Nc1ccc(-c2ccc3c(c2)NC(=O)/C3=C\c2ccc[nH]2)cc1)Nc1ccc(Cl)c(C(F)(F)F)c1
inactive: DU-145 prostate 44.1% | K-562 leukemia 15.2% | MALME-3M melanoma 64.4% | MDA-MB-231 breast 72.2% | RXF 393 renal 42.3% | SF-268 CNS 46.3% | SF-295 CNS 38.4% | SF-539 CNS 44.2% | UACC-257 melanoma 24.5% | M14 melanoma 54.8%

COc1cc(CNC(=O)C[C@H](C)CCC=C(C)C)ccc1OCc1cn(-c2ccccc2F)nn1
inactive: DU-145 prostate 102% | K-562 leukemia 81.6% | MALME-3M melanoma 78.3% | MDA-MB-231 breast 66.8% | RXF 393 renal 38.4% | SF-268 CNS 58.9% | SF-295 CNS 45.2% | SF-539 CNS 44.6% | UACC-257 melanoma 94% | M14 melanoma 94.8%

COc1nc(N)ncc1-c1ccc2ncnc(N3CCc4cc(F)c(Cl)cc43)c2c1
active: MDA-MB-231 breast -22.7% | RXF 393 renal -46.2% | SF-539 CNS 1.76%
inactive: DU-145 prostate 30.6% | K-562 leukemia 31.6% | MALME-3M melanoma 64.3% | SF-268 CNS 54.2% | SF-295 CNS 17.9% | UACC-257 melanoma 78.8% | M14 melanoma 62.4%

CCOc1ccccc1[C@H]1C(C(=O)c2ccc(Cl)cc2)C2(N[C@@H]1c1ccccc1)C(=O)Nc1ccc(Cl)cc12 (stereo not given in full)
active: K-562 leukemia 6.17% | RXF 393 renal 2.56%
inactive: DU-145 prostate 45.2% | MALME-3M melanoma 45.7% | MDA-MB-231 breast 28.8% | SF-268 CNS 46.6% | SF-295 CNS 11.1% | SF-539 CNS 37.2% | UACC-257 melanoma 69.5% | M14 melanoma 22.5%

COc1cc(CNC(=O)C[C@H](C)CCC=C(C)C)ccc1OCc1cn(-c2ccc(Cl)c(Cl)c2)nn1
inactive: DU-145 prostate 76.8% | K-562 leukemia 51.9% | MALME-3M melanoma 77.4% | MDA-MB-231 breast 75.7% | RXF 393 renal 74.8% | SF-268 CNS 58.4% | SF-295 CNS 80.5% | UACC-257 melanoma 91% | M14 melanoma 89%
active: SF-539 CNS 5.3%

O=C1Nc2ccccc2/C1=C\c1ccc(OCC(=O)c2ccc(Br)cc2)cc1
inactive: DU-145 prostate 85.6% | K-562 leukemia 27.8% | MALME-3M melanoma 81% | MDA-MB-231 breast 82.2% | RXF 393 renal 67.6% | SF-268 CNS 86.9% | SF-295 CNS 58.6% | SF-539 CNS 81.5% | UACC-257 melanoma 73.6% | M14 melanoma 73.1%

COc1ccc(NC(=O)Nc2nc3ccc([N+](=O)[O-])cc3s2)cc1
inactive: DU-145 prostate 24.8% | MDA-MB-231 breast 46.1% | SF-268 CNS 38.6% | SF-295 CNS 35.6% | UACC-257 melanoma 16% | M14 melanoma 57.6%
active: K-562 leukemia 9.59% | MALME-3M melanoma -1.52% | RXF 393 renal -0.305% | SF-539 CNS 7.77%

O=C1/C(=C/c2cccc3c2OCO3)Cc2c(F)cc(Br)cc21
inactive: DU-145 prostate 115% | K-562 leukemia 109% | MALME-3M melanoma 103% | MDA-MB-231 breast 115% | RXF 393 renal 104% | SF-268 CNS 109% | SF-295 CNS 96% | SF-539 CNS 99.7% | UACC-257 melanoma 114% | M14 melanoma 98.9%

Clc1ccc(-c2nc3ccc(-c4nnc(SCc5ccccc5)o4)cc3[nH]2)cc1
active: MDA-MB-231 breast -11.9% | RXF 393 renal -4.87% | SF-295 CNS -73.4% | SF-539 CNS -28%
inactive: DU-145 prostate 54.9% | K-562 leukemia 36.7% | MALME-3M melanoma 29.4% | SF-268 CNS 60% | UACC-257 melanoma 62.2% | M14 melanoma 67.9%

COc1ccc2[nH]c(O)c(N=Nc3nc(-c4ccc(Br)cc4)cs3)c2c1
active: MALME-3M melanoma -36.3% | RXF 393 renal -64.2% | SF-295 CNS 9.66% | SF-539 CNS -68.4%
inactive: DU-145 prostate 16% | K-562 leukemia 17.9% | MDA-MB-231 breast 35.7% | SF-268 CNS 30.5% | UACC-257 melanoma 30.3% | M14 melanoma 14.4%

O=C(CSc1nnc(-c2ccc(-c3nc4ccc(Cl)cc4[nH]3)cc2)o1)Nc1ccc(Br)cc1
active: MALME-3M melanoma -20.2% | MDA-MB-231 breast -76% | RXF 393 renal -50.9% | SF-295 CNS 8.38% | SF-539 CNS -96.3% | M14 melanoma 2.92%
inactive: DU-145 prostate 39.1% | K-562 leukemia 15% | SF-268 CNS 28.5% | UACC-257 melanoma 13.1%

C=CC(=O)N1CCN(c2ccc3nc4c(nc3c2C(F)(F)F)C(=O)c2ncccc2C4=O)CC1
active: K-562 leukemia 3.62% | MALME-3M melanoma -97.9% | MDA-MB-231 breast -13.6% | SF-539 CNS -32.9% | UACC-257 melanoma -82.7% | M14 melanoma -59.9%
inactive: DU-145 prostate 23.6% | RXF 393 renal 44.1% | SF-268 CNS 21.3% | SF-295 CNS 28.8%

COc1ccc(C(=O)c2c(N)c(C#N)cn2-c2ccc([N+](=O)[O-])cc2)cc1
inactive: DU-145 prostate 109% | K-562 leukemia 104% | MALME-3M melanoma 102% | MDA-MB-231 breast 99% | RXF 393 renal 94.2% | SF-268 CNS 99.6% | SF-295 CNS 91.9% | SF-539 CNS 95.7% | UACC-257 melanoma 111% | M14 melanoma 113%
